Screening results from PubChem BioAssay.
Shown are actives, neighbours in structure and some others; about 12% of the full set was active somewhere.
m-calpain inh: inhibitors of pig calpain II | inhibition, % at 16 µM | 220,000 tested, 0.37% active | purified calpain II, fluorogenic peptide substrate, 30 min;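 active means inhibition above about 50%, limit read from the data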
L major viab: Leishmania major promastigote growth inhibition; Leishmania major promastigotes, resazurin fluorescence viability; inhibition, % at 10 µM; 200,000 tested, 9% active; in the data active means inhibition above about 50%;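 further: promastigotes grown with compound for 44 hours at 28 °C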
ROMK mod: human ROMK K+ channel modulation, primary screen; P48048; Tet-inducible ROMK, thallium flux fluorescence; actives lie on both sides; B-score at 10 µM; 130,000 tested, 2% active;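 active means signal ratio slope over the read window, or its plate-corrected B-score, at least 3 SD from the plate mean, either direction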;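 further: B-score of the F/F0 ratio slope over 7 to 12 s after thallium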
Cl transport mod: modulators of human KCC2 chloride dependent transport | Q9H2X9 | KCC2 cells, thallium flux FluoZin-2 fluorescence | B-score of Tl+ flux slope (higher = more flux/activation; lower = inhibition) at 10 µM | 190,000 tested, 2.2% active;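 active means thallium flux slope and its plate-corrected score both differing from the plate sample mean at a set confidence after two filtering rounds, in either direction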;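 further: slope of fluorescence scaled to starting intensity during 10 to 20 s after thallium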
WT yeast gro inh: growth inhibition of WT yeast, mitochondrial fusion screen. mitochondrial fusion phenotypic screen, WT strain. inhibition, % at 10 µM. 190,000 tested, 2.1% active; in the data active means inhibition above about 58%; tested in S. cerevisiae
KCC2 secondary: confirmation of human KCC2 transport modulators | HEK293-KCC2, thallium flux, FluoZin2 fluorescence; hits give high values | AID 1713 | normalised thallium flux (F/F0 slope) at 10 µM | 3,700 tested, 15% active | shares compounds with Cl transport mod;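 active means thallium flux slope above the same plate's solvent-only control mean plus 3 SD; inconclusive means the two replicate wells disagree; inactive means no significant difference from solvent-only control wells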
KCC2 bumet counter: bumetanide-insensitive thallium flux in KCC2 cells with ouabain, counter-screen. shares compounds with Cl transport mod. normalized thallium flux at 10 µM. HEK293-KCC2 + bumetanide/ouabain, thallium flux FluoZin2; hits give high values. 3,700 tested, 49% active;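 active means thallium entry rate above the same plate's blocked-transporter control wells by more than 3 SD; inconclusive means the two repeat wells disagree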;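 further: raw slope of fluorescence over initial fluorescence between 10 and 20 s after thallium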
KCC2 secondary2: confirmation of human KCC2 transport modulators. shares compounds with Cl transport mod. HEK293-KCC2, thallium flux FluoZin2 fluorescence; actives lie on both sides; F/F0 rise rate, 10–20 s post-thallium. normalized thallium flux at 10 µM. 3,700 tested, 23% active. AID 1715;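 active means thallium flux slope more than 3 SD above or below the plate's solvent-only control mean, mostly below; inconclusive means the two repeat wells disagreed; inactive means no significant shift from solvent-only controls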
HEK counter1: acts in parental HEK cells, KCC2 counter-screen | shares compounds with Cl transport mod | thallium flux rate (normalised fluorescence) at 10 µM | 3,700 tested, 46% active | AID 1716 | HEK293 parental cells, thallium flux FluoZin2, ouabain; baseline-ratio fluorescence slope, 10–20 s after thallium;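 active means thallium flux rate significantly above the same plate's solvent-only control wells, beyond their mean plus 3 SD; inconclusive means the two replicate wells gave conflicting results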
KCC2 ouabain: modulates human KCC2 on retest with ouabain. shares compounds with Cl transport mod. 3,700 tested, 48% active. AID 1717. HEK293-KCC2, thallium flux FluoZin2 fluorescence; bidirectional: low = inhibitor, high = activator. raw Tl+ flux slope (below DMSO = inhibition, above = activation) at 10 µM;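 active means thallium flux slope beyond 3 SD from same-plate DMSO control mean in most replicates, usually higher, sometimes lower; inconclusive means repeat tests gave conflicting results; inactive means no significant difference from controls in most replicates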;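 further: slope of initial-normalized fluorescence between seconds 10 and 20 after thallium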
HEK293 Tl flux2: counter-screen for KCC2 modulators: effect in parental HEK293 cells; 3,700 tested, 33% active; thallium flux FluoZin-2 fluorescence slope; shares compounds with Cl transport mod; thallium flux slope at 10 µM;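 active means thallium flux slope above the same plate's solvent-control mean plus 3 SD in both duplicate wells; inconclusive means duplicate wells that disagreed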;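 further: run without ouabain in cells lacking the KCC2 cotransporter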
Numbers stand for hits; – = inactive; ? = inconclusive; · = no result given.

SMILES | m-calpain inh | L major viab | ROMK mod | Cl transport mod | WT yeast gro inh | KCC2 secondary | KCC2 bumet counter | KCC2 secondary2 | HEK counter1 | KCC2 ouabain | HEK293 Tl flux2
N=C1C(c2nc3ccccc3s2)=C(O)CN1Cc1ccco1 | – | – | · | 3.6 | – | – | ? | – | – | – | –
NS(=O)(=O)c1ccc(CCN2C(=O)/C(=C\c3ccc(Cl)cc3)SC2=S)cc1 | – | – | – | – | – | · | · | · | · | · | ·
CC(SCC(=O)O)c1nc2ccccc2[nH]1 (centres undefined) | – | · | · | – | · | · | · | · | · | · | ·
CCOC(=O)c1sc(-c2ccccn2)nc1C | – | – | – | – | – | · | · | · | · | · | ·
COC(C[C@@H]1O[C@@H]1[C@H](O)[C@H](C)OCc1ccccc1)OC | – | · | · | · | · | – | – | – | – | – | –
CCc1nc2oc3ccccc3c(=O)c2c(=O)n1Cc1ccccc1 | – | – | – | · | – | · | · | · | · | · | ·
CC(C)(C)n1[nH]c2c3c(ccc2c1=O)C(=O)c1ccccc1C3=O | – | 95.3 | – | · | · | – | – | – | – | – | –
O=C(O)c1ccccc1C(=O)Nc1ccc(-n2nccc2C(F)(F)F)cc1 | – | · | · | · | · | · | · | · | · | · | ·
CCC1CCCCN1C(=S)NC(=O)c1cccs1 (centres undefined) | – | – | – | 63 | – | 0.036 | 0.1 | 0.086 | 0.088 | 0.088 | 0.087
CCCc1cc(-c2n[nH]c(=S)n2CC)cs1 | – | – | – | · | – | 0.0132 | 0.0204 | – | 0.0136 | – | 0.0119
O=C(Cc1csc(Nc2nc(=S)[nH]c3ccccc23)n1)NCCCN1CCN(c2ccccc2F)CC1 | – | – | – | 20.3 | – | 0.0144 | 0.051 | 0.041 | 0.0388 | 0.0619 | 0.016
COc1ccc(C(=O)NNC(=S)NC(=O)c2ccc(Br)o2)cc1OC | – | – | – | 6.3 | – | – | 0.0212 | 0.0382 | 0.02 | ? | 0.0214
S=c1nc[nH]c2c1cnn2-c1ccccc1 | – | · | · | 149 | · | 0.0523 | 0.156 | 0.0668 | 0.0927 | 0.115 | 0.0509
Cc1ccc(C(=O)N/N=C/c2ccc([N+](=O)[O-])s2)cc1 | – | 99 | · | 6.6 | – | – | 0.015 | – | 0.016 | ? | ?
Cc1ccc(C)c(N(C(=O)CCC(=O)Nc2cc(C)on2)C(C(=O)NC2CCCC2)c2ccco2)c1 (centres undefined) | – | 89.7 | · | -4.26 | – | ? | – | ? | – | – | –
CCN1CCN(C(=S)Nc2cccc([N+](=O)[O-])c2)CC1 | – | – | · | – | – | · | · | · | · | · | ·
CN(CCCn1c(=S)[nH]c2ncccc2c1=O)Cc1ccccc1 | – | – | · | 14.8 | – | ? | 0.057 | – | 0.0222 | 0.0566 | 0.0138
c1sc2[n+](c1C13CC4CC(CC(C4)C1)C3)CCS2 | – | – | – | · | – | · | · | · | · | · | ·
CCCCn1c2c(c(=N)c3ccccc31)CCC2 | – | · | – | – | · | · | · | · | · | · | ·
Cc1nonc1NC(=O)CSc1nc(C2CCCCC2)nc2ccccc12 | – | – | · | -6.11 | – | ? | – | – | – | 0.0147 | –
O=c1[nH]c(SCc2ccc(Cl)cc2)nc2[nH]ncc12 | – | – | – | – | – | · | · | · | · | · | ·
C[C@]12CC[C@@H]3c4ccc(O)cc4CC[C@H]3[C@@H]1CCC2=O | – | – | – | – | – | · | · | · | · | · | ·
Cc1ccc(C)n1NC(=O)c1ccccc1 | – | – | · | -5.8 | – | – | ? | – | – | – | –
CN(CC(=O)N1CC(=O)N(CCc2ccccc2)C(=O)C1)S(=O)(=O)c1cccc2nsnc12 | – | – | · | -4.02 | – | – | 0.00562 | ? | – | ? | –
CC(C)Cc1cc(C(=O)N2CCC(N3CCC(C(=O)NC4CC4)CC3)CC2)n[nH]1 | – | – | – | – | – | · | · | · | · | · | ·
SMILES | m-calpain inh | L major viab | ROMK mod | Cl transport mod | WT yeast gro inh | KCC2 secondary | KCC2 bumet counter | KCC2 secondary2 | HEK counter1 | KCC2 ouabain | HEK293 Tl flux2
O=C(C1Cc2ccccc2CN1S(=O)(=O)c1cccs1)N1CCCCC1 (centres undefined) | – | – | · | · | – | · | · | · | · | · | ·
CCOC(=O)c1cc(-c2ccc(Cl)cc2)nc2onc(C)c12 | – | – | – | · | – | – | – | – | – | – | –
CC(OC(=O)Cc1coc2cc3c(cc12)CCC3)C(=O)NC(N)=O (centres undefined) | – | – | – | – | – | · | · | · | · | · | ·
CCCCCCCCCCC(=O)NNC(=O)c1c(O)c2ccccc2n(CC)c1=O | – | – | – | 5.2 | – | – | 0.015 | – | 0.0099 | – | –
O=c1oc2ccccc2c(Nc2cccc3ccccc23)c1[N+](=O)[O-] | – | – | · | -2.6 | – | – | – | – | – | 0.016 | –
CC(C)c1ccc(NC(=O)C(c2ccccc2)N(Cc2ccco2)C(=O)CC2NC(=O)NC2=O)cc1 (centres undefined) | – | – | – | – | – | · | · | · | · | · | ·
COc1ccc(NC(=S)NC(=O)c2ccc(Br)o2)cc1 | – | – | · | 100 | – | 0.0568 | 0.143 | 0.0607 | 0.119 | 0.106 | 0.0525
CN1C(C(=O)NCC2CC2)CC2Cn3c(nc4cc(Cl)c(Cl)cc43)C21 (centres undefined) | – | · | · | – | · | · | · | · | · | · | ·
COC(=O)c1sc(NC(=O)c2ccc(Cn3cc(Cl)cn3)o2)c(C#N)c1C | – | – | – | · | – | – | – | – | – | 0.042 | –
O=C(Nc1cc2c(cc1Br)OCCCO2)c1ccccc1 | – | – | – | – | – | · | · | · | · | · | ·
FC(F)Oc1ccc(-n2cc(-c3ccc(Cl)cc3)[n+]3c2CCCCC3)cc1 | – | · | · | – | · | · | · | · | · | · | ·
C=CCn1c(SCc2nc3ccccc3c(=O)[nH]2)nc2scc(C3CC3)c2c1=O | – | · | · | – | · | · | · | · | · | · | ·
O=C1CC2c3ccccc3C1C1C(=O)N(CCO)C(=O)C21 (centres undefined) | – | – | – | – | – | · | · | · | · | · | ·
Cc1ccc(OCc2n[nH]c(=S)n2C2CCCCC2)cc1 | 60.6 | – | – | 12.8 | 66.1 | ? | 0.0429 | 0.0445 | 0.0265 | 0.0423 | 0.0298
CSc1ccc(S(=O)(=O)NCCSC(C)(C)C)cc1 | – | – | – | – | – | · | · | · | · | · | ·
Cc1ccc(C(=O)NC(=S)N2CC(C)OC(C)C2)cc1[N+](=O)[O-] (centres undefined) | – | – | · | · | – | 0.018 | 0.037 | – | 0.021 | 0.035 | 0.013
C=CCC1CCCC(=O)N2CC[C@H](O)C12 (some centres undefined) | – | – | – | – | – | · | · | · | · | · | ·
Cc1nc(-c2nc(-c3c(C(=O)NNC(=O)c4ccc(Cl)cc4)noc3C)cs2)cs1 | – | · | – | 103 | · | 0.0432 | 0.149 | – | ? | 0.0921 | 0.0214
CC(=O)Nc1ccc(NC(=O)C23CC4CC(C2)CC(n2cnc(Br)n2)(C4)C3)cc1 | – | – | – | – | – | · | · | · | · | · | ·
